Laboratory results taken from PubChem BioAssay AID640 (Columbia University Molecular Screening Center, 2007).
Out of some 96,000 compounds screened, about 200 (0.21%) were called active.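 How the source made its calls: active means inhibition at 2 µM at or above a set limit, the screen mean plus 3 SD (cut at about 24% in these data); inactive means the rest.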 What follows is part of a selection rich in actives, with near analogues and random picks from the rest.

molecular target: Tyrosine-protein phosphatase non-receptor type 22 (Homo sapiens) (UniProt Q9Y2R2); assay: PTPN22 phosphatase inhibitors, primary screen, biochemical, DiFMUP fluorescence, 2 µM (AID 640); details: recombinant LYP catalytic domain, at 2 µM, hits give high values;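 further: 0% = DMSO with enzyme and 100% = enzyme fully blocked by orthovanadate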
Sequence (Q9Y2R2 whole entry, looked up, the tested form may be a part): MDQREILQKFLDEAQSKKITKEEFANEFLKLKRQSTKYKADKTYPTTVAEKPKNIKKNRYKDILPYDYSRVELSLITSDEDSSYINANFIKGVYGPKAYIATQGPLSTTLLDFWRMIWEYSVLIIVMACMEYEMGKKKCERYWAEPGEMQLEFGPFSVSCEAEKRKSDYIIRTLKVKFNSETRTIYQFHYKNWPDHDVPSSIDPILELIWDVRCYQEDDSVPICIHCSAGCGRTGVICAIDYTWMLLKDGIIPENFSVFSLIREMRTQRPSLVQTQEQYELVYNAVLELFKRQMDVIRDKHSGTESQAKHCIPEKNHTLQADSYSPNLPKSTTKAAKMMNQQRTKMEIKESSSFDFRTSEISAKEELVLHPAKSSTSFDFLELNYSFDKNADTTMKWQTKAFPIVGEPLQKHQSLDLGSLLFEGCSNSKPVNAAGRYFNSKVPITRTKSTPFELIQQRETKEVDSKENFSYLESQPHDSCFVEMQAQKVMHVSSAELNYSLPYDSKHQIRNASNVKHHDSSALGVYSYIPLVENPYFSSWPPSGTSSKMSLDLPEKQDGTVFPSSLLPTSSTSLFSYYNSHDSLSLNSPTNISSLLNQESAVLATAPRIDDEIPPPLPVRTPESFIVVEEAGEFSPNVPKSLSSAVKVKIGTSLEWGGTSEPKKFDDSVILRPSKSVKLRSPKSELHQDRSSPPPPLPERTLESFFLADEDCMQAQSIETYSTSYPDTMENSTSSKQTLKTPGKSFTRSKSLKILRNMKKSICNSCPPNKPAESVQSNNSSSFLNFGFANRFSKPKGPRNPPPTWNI

**Q.** For `CC(C)(C)NC(=O)CN(Cc1cccs1)C(=O)CNS(=O)(=O)c1ccccc1`, which inhibition is on record?
**A.** -1.7% (inactive)

**Q.** With `O=C(CSc1nnc(-c2cccs2)n1Cc1ccccc1)N1CCc2ccccc2C1` as the molecule, how does the inhibition read?
**A.** -1.7% (inactive)

**Q.** With `CCOC(=O)CN(Cc1ccc(OC)c(OC)c1)S(=O)(=O)c1ccc(OC)cc1` as the molecule, how does the inhibition read?
**A.** 4.6% (inactive)

**Q.** `COc1ccc(C(C#N)Nc2ccccc2C)cc1` (stereo not given) was tested. Which inhibition did it give?
**A.** 7.5% (inactive)

**Q.** Which inhibition does the source give for `CSc1cc(C)n(-c2ccccc2C)c(=S)c1C(C)=O` here?
**A.** -1.3% (inactive)

**Q.** For `Cc1cc(=O)oc2cc(OCC3CC(c4ccccc4Cl)=NO3)ccc12` (stereo not given), which inhibition is on record?
**A.** 0.4% (inactive)

**Q.** `Cc1nn(C(C)CC(=O)O)c(C)c1C` (stereo not given) was tested. Which inhibition did it give?
**A.** 7.9% (inactive)

**Q.** Which inhibition does the source give for `COc1ccc2oc(=O)c(C(=O)NCc3ccccn3)cc2c1` here?
**A.** -1.3% (inactive)

**Q.** With `O=C(Nc1ccccc1)O/N=C1\CCCCC1c1ccc([N+](=O)[O-])cc1[N+](=O)[O-]` (stereo not given) as the molecule, how does the inhibition read?
**A.** -11% (inactive)

**Q.** For `CC(C)OC(=O)CN1C(=O)C(=O)c2ccccc21`, which inhibition is on record?
**A.** -2.8% (inactive)

**Q.** For `Cc1cc2nc(SCCN3CCOCC3)[nH]c2cc1C`, which inhibition is on record?
**A.** -1% (inactive)

**Q.** Which inhibition does the source give for `CCC(C)NC(=O)CSC1=Nc2ccccc2C2=NC(CCC(=O)NCc3ccco3)C(=O)N12` (stereo not given) here?
**A.** 6.7% (inactive)

**Q.** For `Cc1cc2c(cc1C)N(C(=O)CN1C(=O)c3ccccc3C1=O)C(C)(C)c1ssc(=S)c1-2`, which inhibition is on record?
**A.** 2.3% (inactive)

**Q.** With `c1ccc(CSc2ncnc3c2sc2nc(N4CCOCC4)c4c(c23)CCCC4)cc1` as the molecule, how does the inhibition read?
**A.** 10.1% (inactive)

**Q.** Which inhibition does the source give for `C=CCOc1c2ccc(C(=O)N(CC)c3ccc(OC)cc3)cc2nn1C` here?
**A.** 1.1% (inactive)

**Q.** With `CCCCCCc1cc2cc(-c3nnc(-c4ccccc4)o3)c(=O)oc2cc1O` as the molecule, how does the inhibition read?
**A.** 16% (inactive)

**Q.** With `COC(=O)C1=C(Nc2ccc(C)cc2)C=C(C)C(C(=O)OC)C1c1ccc(F)cc1` (stereo not given) as the molecule, how does the inhibition read?
**A.** -3.3% (inactive)

**Q.** For `O=C(Nc1cccc2ncccc12)C(Cl)(Cl)Cl`, which inhibition is on record?
**A.** -4% (inactive)

**Q.** Which inhibition does the source give for `O=C(ON=C1CCN(S(=O)(=O)c2ccccc2)CC1)c1ccc(Cl)cc1` here?
**A.** -19.3% (inactive)

**Q.** Which inhibition does the source give for `CON(C)S(=O)(=O)c1ccc2c(c1)NC(=O)C1CCCN21` (stereo not given) here?
**A.** 6.3% (inactive)

**Q.** Which inhibition does the source give for `O=C1CCCC2=C1C(c1ccccc1)n1c(s/c(=C/c3cccc(F)c3)c1=O)=N2` (stereo not given) here?
**A.** 3.1% (inactive)

**Q.** How did the inhibition turn out when `CC(C)(C)C(=O)Nc1ccc(C(=O)N/N=C/c2ccccc2OC(=O)c2ccc(Cl)cc2Cl)cc1` was run?
**A.** 13% (inactive)

**Q.** For `O=S(=O)(N/N=C\c1cccn1-c1ccccc1)c1ccc2ccccc2c1`, which inhibition is on record?
**A.** -4.4% (inactive)

**Q.** For `Cc1ccc(-c2nc3ccccc3[nH]2)cc1NC(=O)c1sc2ccccc2c1Cl`, which inhibition is on record?
**A.** 24.6% (active)

**Q.** For `CC1CCc2c(nc3ncnn3c2Nc2ccc(OC(F)(F)F)cc2)C1` (stereo not given), which inhibition is on record?
**A.** 16.7% (inactive)

**Q.** With `COc1ccc(Br)cc1CN1CCN(C(=O)c2cccc(OC)c2OC)CC1` as the molecule, how does the inhibition read?
**A.** 0.1% (inactive)

**Q.** Which inhibition does the source give for `O=C(c1ccc2c(c1)OCO2)N1CCN(C(=O)c2ccco2)CC1` here?
**A.** -5% (inactive)

**Q.** `CC(C)(C)c1cc(=O)n2c(nc3ccccc32)[nH]1` was tested. Which inhibition did it give?
**A.** 16.2% (inactive)

**Q.** How did the inhibition turn out when `COc1cccc(NC(=O)CN2CCN(c3nc(-c4cccc(OC)c4)cs3)CC2)c1` was run?
**A.** 8.7% (inactive)

**Q.** `Nc1c(-c2cccc(Cl)c2)cnn1-c1cccc([N+](=O)[O-])c1` was tested. Which inhibition did it give?
**A.** -9.9% (inactive)

**Q.** With `COc1ccc(/C=N/Nc2nc3ccccc3c(=O)[nH]2)cc1` as the molecule, how does the inhibition read?
**A.** 2.7% (inactive)

**Q.** Which inhibition does the source give for `O=C1Nc2cc(Cl)c(Cl)cc2N(O)N1c1cc(Cl)cc(Cl)c1` here?
**A.** -15.4% (inactive)

**Q.** Which inhibition does the source give for `COC(=O)c1ccc(C2C(Oc3ccccc3C)C(=O)N2CCc2ccc(OC)c(OC)c2)cc1` (stereo not given) here?
**A.** -11.5% (inactive)

**Q.** Which inhibition does the source give for `C=CCn1c(-c2ccc(Cl)cc2)ccc(C#N)c1=O` here?
**A.** 8.4% (inactive)

**Q.** How did the inhibition turn out when `Cc1noc(COc2ccccc2OCc2onc(C)c2Cl)c1Cl` was run?
**A.** -6.2% (inactive)

**Q.** `CC(C)C(NC(=O)c1ccc(Cl)cc1)C(=O)O` (stereo not given) was tested. Which inhibition did it give?
**A.** 0.8% (inactive)

**Q.** `COc1ccc(S(=O)(=O)NCc2ccc(C(=O)N(C)Cc3ccco3)cc2)cc1` was tested. Which inhibition did it give?
**A.** -6% (inactive)

**Q.** Which inhibition does the source give for `CCSc1nc(-c2ccc(OC)cc2)cc(-c2ccc(OC)cc2)c1C#N` here?
**A.** -15.9% (inactive)

**Q.** Which inhibition does the source give for `CCn1nccc1C(=O)Nc1ccc(Cl)c(Cl)c1` here?
**A.** -0.3% (inactive)

**Q.** For `COc1ccc(CCN2C(=O)C3CC=C(C)CC3C2=O)cc1OC` (stereo not given), which inhibition is on record?
**A.** 3.1% (inactive)

**Q.** Which inhibition does the source give for `Cn1c(=O)c2c(SCC(=O)N3CCOCC3)nc(C3CC3)nc2n(C)c1=O` here?
**A.** 4% (inactive)

**Q.** For `COc1cc(CNCc2cccs2)cc(Br)c1OC`, which inhibition is on record?
**A.** 1.7% (inactive)

**Q.** With `Cc1ccc(OCC(=O)N/N=C\c2ccco2)c(C)c1` as the molecule, how does the inhibition read?
**A.** -4.2% (inactive)

**Q.** Which inhibition does the source give for `CCC(=O)Oc1cccc(C(=O)Nc2ccc(-c3nnc(-c4ccco4)o3)cc2)c1` here?
**A.** 8.1% (inactive)

**Q.** For `C=CCN1C(=O)C(Cc2cccc(Cl)c2)S/C1=N/N=C/c1ccco1` (stereo not given), which inhibition is on record?
**A.** 8.9% (inactive)

**Q.** How did the inhibition turn out when `c1ccc(-c2ccnc3nc(-n4cccc4)nn23)cc1` was run?
**A.** 9.9% (inactive)

**Q.** `CCn1nc(C)c(NC(=O)/C=C/c2ccc(OC)c(COc3ccc(Br)cc3)c2)c1C` was tested. Which inhibition did it give?
**A.** 13.3% (inactive)

**Q.** Which inhibition does the source give for `CN1CCCN(S(=O)(=O)c2ccc3c(c2)OCCO3)CC1` here?
**A.** 14.9% (inactive)

**Q.** Which inhibition does the source give for `Cc1ccc2nc(SC(C)C(=O)NCc3ccco3)[nH]c2c1` (stereo not given) here?
**A.** -3.6% (inactive)

**Q.** `CNc1nc(SC)nc(N(C#N)CC(=O)OC)n1` was tested. Which inhibition did it give?
**A.** -3.4% (inactive)

**Q.** `Cn1nc(C(F)(F)F)c2cc(NC(=O)OCC(C)(C)C)sc21` was tested. Which inhibition did it give?
**A.** -3.4% (inactive)

**Q.** Which inhibition does the source give for `N#Cc1ccccc1CN1C(=O)S/C(=C/c2cccn2-c2cccc(C(=O)O)c2)C1=O` here?
**A.** 32.6% (active)

**Q.** How did the inhibition turn out when `COc1ccc([N+](=O)[O-])cc1C1NN=C(c2cccc3ccccc23)S1` (stereo not given) was run?
**A.** 10.1% (inactive)

**Q.** Which inhibition does the source give for `COc1cc(S(=O)(=O)N(Cc2cccs2)C2CC2)ccc1-n1cnnn1` here?
**A.** -4.5% (inactive)

**Q.** `CCOC(=O)C1=C(C)NC(SC)=NC1c1ccccc1` (stereo not given) was tested. Which inhibition did it give?
**A.** -0.6% (inactive)

**Q.** For `CSc1ccc(/C=N\NC(=O)COc2ccc(Cl)cc2Br)cc1`, which inhibition is on record?
**A.** 26.5% (active)

**Q.** Which inhibition does the source give for `CCN1CCN(C(=O)/C=C\C(=O)O)CC1` here?
**A.** -7% (inactive)

**Q.** `Cc1ccc(OCC(=O)Nc2cccc3c2CCCC3)cc1C` was tested. Which inhibition did it give?
**A.** 10% (inactive)

**Q.** With `CCCCNC(=O)C1(c2ccc(OC)cc2)CCOCC1` as the molecule, how does the inhibition read?
**A.** 6.4% (inactive)

**Q.** `O=C(/C=C/Sc1ncn[nH]1)c1ccc(Cl)cc1` was tested. Which inhibition did it give?
**A.** -5.9% (inactive)

**Q.** For `COc1ccc(-n2cnc3cc(NCc4ccco4)ccc32)cc1`, which inhibition is on record?
**A.** 6.5% (inactive)

**Q.** How did the inhibition turn out when `CCOC(=O)c1ccc(COC(=O)CCc2nc(-c3ccccc3)c(-c3ccccc3)o2)cc1` was run?
**A.** 10.3% (inactive)

**Q.** With `CC(C)(C)c1ccc(C(=O)NCC(=O)OCN2C(=O)c3ccccc3C2=O)cc1` as the molecule, how does the inhibition read?
**A.** -8.4% (inactive)

**Q.** With `O=S(=O)(NN=C1CCCCCCC1)c1ccc(Br)cc1` as the molecule, how does the inhibition read?
**A.** 6.1% (inactive)

**Q.** How did the inhibition turn out when `CCOC(=O)c1cnc(SCC(=O)Nc2cccc(OC)c2)nc1N` was run?
**A.** -12.3% (inactive)
